Test results reported in PMC7819943, “Rice protein-binding microarrays: a tool to detect cis-acting elements near promoter regions in rice”.
The full ranking holds about 68,000 sequences; the median of “fluorescence intensity (a.u.)” is about 9,100, and the highest 2% start at about 16,000. Many of the other results were omitted from the sample, so the highest values are more common in it than they were.

Each sequence was assayed against OsWRKY34 (Oryza sativa, UniProt Q0JBA9 1-250) (assay: protein-binding microarray (RPBM); PBS, 2% BSA, 51.3 ng/ul salmon testes DNA, 50 uM zinc acetate, 200 nM TF, 25 C, 1 h; high values mean tight binding). Conditions: protein: recombinant; tags: N-terminal polyhistidine and DsRed monomer fusion (pET32a); label: CyDye5-dUTP incorporated in the synthesized complementary strand; 3' TTTTT single-stranded linker to array surface; dsDNA, one strand shown.
Procedure, shortened: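 Binding signal here means per-feature fluorescence intensity in arbitrary units. The values were read on an Axon 4000B scanner after a custom Agilent array, double-stranded by primer extension with Cy5-dUTP, was incubated with 200 nM protein at 25 °C for 1 h in PBS with 2% BSA, salmon testes DNA and 50 µM zinc acetate, then washed. The proteins were transcription factors with an N-terminal polyhistidine tag and DsRed, expressed in E. coli BL21-CodonPlus and purified on Ni–NTA.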

Sequence of OsWRKY34 (Q0JBA9 entry or part of it): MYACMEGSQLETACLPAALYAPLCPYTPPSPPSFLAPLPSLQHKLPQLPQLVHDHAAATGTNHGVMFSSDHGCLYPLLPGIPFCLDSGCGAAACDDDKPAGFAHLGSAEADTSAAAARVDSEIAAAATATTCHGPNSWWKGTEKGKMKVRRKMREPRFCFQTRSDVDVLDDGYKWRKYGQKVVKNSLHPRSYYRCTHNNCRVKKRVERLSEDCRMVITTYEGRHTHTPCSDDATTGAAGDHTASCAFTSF

Sequence	binding signal
TTCATCGTAAACGTTACTTCTCGTTATAAATTGATTTTTTCGGAGTCACCTAGTGCAG	10100 fluorescence intensity (a.u.)
GACACCACATAAAGACACCCATCCCCGTGATCAACTACCTCGGAGTCACCTAGTGCAG	8320 fluorescence intensity (a.u.)
TAACACCCAACACTTACACTCTGGCATTTTGGAGGTCTTGCGGAGTCACCTAGTGCAG	8990 fluorescence intensity (a.u.)
TTCATATCTGCTTTTTCCTATATATGTGTGTGTGACTGCACGGAGTCACCTAGTGCAG	9710 fluorescence intensity (a.u.)
ATCCTATATTTGTTGCAGTTCATTCATTTCATCACCAGTTCGGAGTCACCTAGTGCAG	8840 fluorescence intensity (a.u.)
AATATAGTTGCTGATGCGCTGTCCAGGATGCCTGTTATACCGGAGTCACCTAGTGCAG	9400 fluorescence intensity (a.u.)
GTATCGCCAAGGAGGAGAGGGGAGAGGGGTGGAAGAGGAACGGAGTCACCTAGTGCAG	11900 fluorescence intensity (a.u.)
ACCGGCCCAGAACAGTTGGGCAGCCCACGAAGTCACCAACCGGAGTCACCTAGTGCAG	8540 fluorescence intensity (a.u.)
TGTACTTCAAAAATTTACTTTACCGTGTGTTTTATTTTTTCGGAGTCACCTAGTGCAG	9650 fluorescence intensity (a.u.)
GCATGGTGGCGGCGGGAAGGAGGAGTGGGGCGGCGGGTGCCGGAGTCACCTAGTGCAG	16100 fluorescence intensity (a.u.)
TCCGTTTCGTTTTATTTGACACCGTTGACTTTTTAGCACACGGAGTCACCTAGTGCAG	19500 fluorescence intensity (a.u.)
CTTCCTCCGTTTCACAATGTAAGTCGTTCTAGCATTTTTCCGGAGTCACCTAGTGCAG	8110 fluorescence intensity (a.u.)
GTCCTGCTACGCATACTCTCCCCTCTGACTCTTTGCGCCACGGAGTCACCTAGTGCAG	8250 fluorescence intensity (a.u.)
TTTTCCGTGTTTTCCGTTTCTGTTTGTTTGGCTTTTTTTTCGGAGTCACCTAGTGCAG	18600 fluorescence intensity (a.u.)
CGTATGCTCCTTAGGTGATACTATGTCCCTATTTGCTTCACGGAGTCACCTAGTGCAG	8180 fluorescence intensity (a.u.)
CCGGTGATGTTTTTATTTTTCTTCCGGTTCTTTTTCTCAACGGAGTCACCTAGTGCAG	12300 fluorescence intensity (a.u.)
TCACGCATCGGCGCCGCCCTCCGGCCAGCAGCGACTCGCCCGGAGTCACCTAGTGCAG	44600 fluorescence intensity (a.u.)
TTTCGTCAGCTGATCGTATATTGACCTTTTCTGTCTCTGTCGGAGTCACCTAGTGCAG	10500 fluorescence intensity (a.u.)
ATTATATGCTAATTACTTTCTCGTTTTACGTACACCAACTCGGAGTCACCTAGTGCAG	8420 fluorescence intensity (a.u.)
AGGGCGGTGGGGCGGCAAGGGACCAGATGGTGGGGCGGCACGGAGTCACCTAGTGCAG	11100 fluorescence intensity (a.u.)
CTGATGGTGTTGGTGATGGTGGTGCGGGTGCGGCAGTTGACGGAGTCACCTAGTGCAG	13200 fluorescence intensity (a.u.)
TATTTCGATTTGATGGCTTCCTGTTGCTTTTCCTGTTAATCGGAGTCACCTAGTGCAG	14000 fluorescence intensity (a.u.)

Sequence	binding signal
TATACTCCTTATCTTGGATTGGTAGTCTTTAGTTTGCTTTCGGAGTCACCTAGTGCAG	9320 fluorescence intensity (a.u.)
CGCCGCCATTTCCGCCTCTTCTTCTCTTAAACAAAAAGCCCGGAGTCACCTAGTGCAG	10200 fluorescence intensity (a.u.)
GTCCTTAAATATTTGACGTCGTTGACTTTTTTTAAAATATCGGAGTCACCTAGTGCAG	20900 fluorescence intensity (a.u.)
ACGGCACCTCATAGATTATTCCGTCCGTTCCAACAACCTCCGGAGTCACCTAGTGCAG	8320 fluorescence intensity (a.u.)
TCTTGCAATCTTGATCGATAGTCTCCTCCATCTTCTTCGTCGGAGTCACCTAGTGCAG	8680 fluorescence intensity (a.u.)
GCTTCCTCGGCCTCGGGCCGCGTCTCCATGGTCGACTTGACGGAGTCACCTAGTGCAG	11200 fluorescence intensity (a.u.)
TTGGTTGGTTGGTTGGTGTTTTGAGGCTTGGGTCGGCTTACGGAGTCACCTAGTGCAG	17100 fluorescence intensity (a.u.)
GTCATTTATTTTTACCAACGTTTGACTATTCGTCTTATTTCGGAGTCACCTAGTGCAG	9430 fluorescence intensity (a.u.)
ATTCTGTTGCGTCATCATGTTCCTGTCTACAGAGCTATACCGGAGTCACCTAGTGCAG	8840 fluorescence intensity (a.u.)
GGTGGCGTGCAGGGTGGAGCGGGAGGGCGGCGGCGGGTGGCGGAGTCACCTAGTGCAG	17300 fluorescence intensity (a.u.)
CATATGTTGTTTTCTATTTCCCACTAATTTTCGTCATTTTCGGAGTCACCTAGTGCAG	10400 fluorescence intensity (a.u.)
TTACTCTACTCATTTAGCTTTTGGTTGGTTGGTTCCCTTCCGGAGTCACCTAGTGCAG	14400 fluorescence intensity (a.u.)
TAGTCCACCTTTTATTACCCAAGTTTCAATTTGGACCACCCGGAGTCACCTAGTGCAG	9740 fluorescence intensity (a.u.)
TGGCCGGGAGGGTTGGCCCTTGTGGTTTCGGGGTTTGGTTCGGAGTCACCTAGTGCAG	15900 fluorescence intensity (a.u.)
TCGCCTATCTCTCTATCTCTTTCGCCACCGCTTGCCTCTCCGGAGTCACCTAGTGCAG	9030 fluorescence intensity (a.u.)
GGATTCGGAGGCGGGTGGGAGTGGGAGAGTGAGAGGGGCTCGGAGTCACCTAGTGCAG	16200 fluorescence intensity (a.u.)
ATGGGTGGAGGAGTGGGAGGGGATTAAATATCGGCGGAGGCGGAGTCACCTAGTGCAG	9240 fluorescence intensity (a.u.)
CGCACCGTCGACTAGTCCCGTCCCGTCGCGCCGTTGCCTTCGGAGTCACCTAGTGCAG	8590 fluorescence intensity (a.u.)
GACAGCGTGAATTCGAGGGATTTCTTGGCTGGTTTGGTTGCGGAGTCACCTAGTGCAG	10100 fluorescence intensity (a.u.)
CGTTTGGCCAAGTATATGACGCCCTAACTTATAAGTTGACCGGAGTCACCTAGTGCAG	8420 fluorescence intensity (a.u.)
CCCGCAGATTGGATTGGATTGGGTTGGATTGGATTGGATGCGGAGTCACCTAGTGCAG	10300 fluorescence intensity (a.u.)
CATTTAATCTCCTCGTTACCGCTCAATTAACGCACCGATTCGGAGTCACCTAGTGCAG	8880 fluorescence intensity (a.u.)
